According to PubChem BioAssay (EPA / NIEHS):
Records with an inconclusive call do not appear. The source made the active and inactive calls. Rule for the calls: active = hit-call score of the fitted dose curve at least 0.9, where 1 is the maximum; inconclusive = response in the unintended direction; inactive = score below 0.9.

What was measured:
[1] = target: bovine Estrogen Receptor (ER), ESR1 (gene 407238) (UniProt P49884); assay: NVS_NR_bER: NovaScreen (NVS) Nuclear Receptor Binding Assay for bovine Estrogen Receptor (ER) (AID 2283345);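 note: actives lower the bound radioligand count which means they displace the ER ligand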
Sequence of bovine Estrogen Receptor (ER), ESR1 (gene 407238) (P49884 whole entry, looked up): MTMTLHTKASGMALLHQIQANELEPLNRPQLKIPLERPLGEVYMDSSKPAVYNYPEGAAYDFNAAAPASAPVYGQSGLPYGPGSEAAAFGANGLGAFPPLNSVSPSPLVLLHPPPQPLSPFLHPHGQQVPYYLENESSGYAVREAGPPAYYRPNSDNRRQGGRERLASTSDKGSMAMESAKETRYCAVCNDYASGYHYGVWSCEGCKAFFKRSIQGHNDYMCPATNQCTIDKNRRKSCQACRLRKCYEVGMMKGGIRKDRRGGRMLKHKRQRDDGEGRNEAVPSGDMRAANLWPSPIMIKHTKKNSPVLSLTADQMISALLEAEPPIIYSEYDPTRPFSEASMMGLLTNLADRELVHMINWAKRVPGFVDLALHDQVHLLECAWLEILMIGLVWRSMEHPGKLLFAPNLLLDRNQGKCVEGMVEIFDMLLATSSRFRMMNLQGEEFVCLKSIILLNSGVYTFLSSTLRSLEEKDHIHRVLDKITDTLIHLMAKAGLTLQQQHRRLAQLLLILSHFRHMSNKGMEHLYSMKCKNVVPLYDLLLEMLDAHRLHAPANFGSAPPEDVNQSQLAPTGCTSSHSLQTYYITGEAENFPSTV
Summary of the method: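 Bovine uterine membranes; tritiated or iodinated radioligand; competitive displacement; 18 h; scintillation read; DMSO negative control; 25 uM duplicates, then concentration series for actives.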

[2] = target: chimpanzee Androgen Receptor (AR), AR (gene 747460) (UniProt O97775); assay: NVS_NR_cAR: NovaScreen (NVS) Nuclear Receptor Binding Assay for chimpanzee Androgen Receptor (AR) (AID 2283346);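 note: radioligand displacement from AR measured by scintillation counting in a cell-free assay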
Sequence of chimpanzee Androgen Receptor (AR), AR (gene 747460) (O97775 whole entry, looked up): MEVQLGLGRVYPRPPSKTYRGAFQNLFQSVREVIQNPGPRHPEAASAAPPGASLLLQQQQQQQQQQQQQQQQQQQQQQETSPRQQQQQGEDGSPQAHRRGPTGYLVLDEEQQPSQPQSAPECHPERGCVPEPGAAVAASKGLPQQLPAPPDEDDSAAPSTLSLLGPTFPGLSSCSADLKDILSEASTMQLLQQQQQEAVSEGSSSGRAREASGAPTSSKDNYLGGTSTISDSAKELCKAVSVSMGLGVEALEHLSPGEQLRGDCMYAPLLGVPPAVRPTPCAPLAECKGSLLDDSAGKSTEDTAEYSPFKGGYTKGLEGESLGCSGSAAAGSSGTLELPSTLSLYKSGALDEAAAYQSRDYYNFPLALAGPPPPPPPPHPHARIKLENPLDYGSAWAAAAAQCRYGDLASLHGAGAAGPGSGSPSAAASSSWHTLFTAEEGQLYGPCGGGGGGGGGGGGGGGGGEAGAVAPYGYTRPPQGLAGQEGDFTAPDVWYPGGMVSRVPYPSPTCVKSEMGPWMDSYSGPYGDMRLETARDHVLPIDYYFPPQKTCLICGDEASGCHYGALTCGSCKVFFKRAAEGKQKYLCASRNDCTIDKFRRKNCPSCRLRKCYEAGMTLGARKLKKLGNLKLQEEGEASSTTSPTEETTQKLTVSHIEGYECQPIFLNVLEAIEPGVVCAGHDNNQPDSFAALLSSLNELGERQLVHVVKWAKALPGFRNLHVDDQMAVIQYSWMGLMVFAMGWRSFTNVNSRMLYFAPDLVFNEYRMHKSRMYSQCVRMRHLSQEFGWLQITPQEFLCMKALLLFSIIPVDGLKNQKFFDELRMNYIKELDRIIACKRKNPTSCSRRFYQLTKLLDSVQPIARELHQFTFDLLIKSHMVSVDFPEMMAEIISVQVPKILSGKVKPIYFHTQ
Summary of the method: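 Cell-free radioligand displacement using receptor protein extracted from Sf9/Sf21 cells; bound radioligand measured by scintillation counting 72 hours after chemical dosing. Loss of signal versus DMSO baseline indicates binding; primary screen single-concentration in duplicate at 25 uM, actives followed in concentration series.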

[3] = target: Estrogen receptor (Homo sapiens) (UniProt P03372); assay: OT_ER_ERaERa_1440: Odyssey Thera (OT) 24-hour HEK293T Protein-Complementation Assay for Estrogen Receptor-alpha/-alpha Homodimer (AID 2283349);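 note: hits raise fluorescence above DMSO for agonists and antagonists alike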
Sequence of Estrogen receptor (Homo sapiens) (P03372 whole entry, looked up, the tested form may be a part): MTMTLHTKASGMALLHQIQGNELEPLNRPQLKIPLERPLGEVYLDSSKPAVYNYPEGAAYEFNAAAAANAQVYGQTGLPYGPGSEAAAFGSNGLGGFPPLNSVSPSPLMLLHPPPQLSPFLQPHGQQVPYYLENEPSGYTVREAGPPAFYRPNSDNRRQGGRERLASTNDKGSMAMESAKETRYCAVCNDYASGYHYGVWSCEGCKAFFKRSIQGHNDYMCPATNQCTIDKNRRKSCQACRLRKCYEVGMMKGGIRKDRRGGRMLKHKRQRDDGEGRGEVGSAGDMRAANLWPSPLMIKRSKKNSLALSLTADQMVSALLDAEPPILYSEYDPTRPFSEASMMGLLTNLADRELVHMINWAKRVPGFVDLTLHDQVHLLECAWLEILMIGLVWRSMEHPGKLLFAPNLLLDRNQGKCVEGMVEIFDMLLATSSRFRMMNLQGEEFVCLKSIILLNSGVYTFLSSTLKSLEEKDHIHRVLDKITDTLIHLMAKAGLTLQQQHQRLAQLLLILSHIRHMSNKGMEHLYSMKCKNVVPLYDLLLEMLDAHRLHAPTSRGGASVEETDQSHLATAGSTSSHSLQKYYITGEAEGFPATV
Summary of the method: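 Readout is the rise in mean fluorescence from reporter fragment complementation when ERα LBD (aa 310-547) units dimerize in HEK293T cells. Measured 24 h after dosing and analysed as increase over DMSO control.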

[4] = target: Estrogen receptor (Homo sapiens) (UniProt P03372); assay: OT_ER_ERaERa_0480: Odyssey Thera (OT) 8-hour HEK293T Protein-Complementation Assay for Estrogen Receptor-alpha/-alpha Homodimer (AID 2283351);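 note: rise in fluorescence from reassembled reporter fragments on ERα LBD homodimer in nucleus or whole cell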
Summary of the method: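 The readout is complementation of fragments fused to the human ER alpha ligand-binding domain (aa 310-547), stably expressed in HEK293T cells. After 8 h of exposure, the increase in nuclear/cytoplasmic fluorescence was measured by laser scanning cytometry and fitted relative to DMSO.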

[5] = target: Estrogen receptor (Homo sapiens) (UniProt P03372); assay: NVS_NR_hER: NovaScreen (NVS) Nuclear Receptor Binding Assay for human Estrogen Receptor (ER) (AID 2283348)
Summary of the method: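 Cell-free radioligand binding with protein extracted from MCF7 cells; scintillation counting 18 hours after dosing. Loss of signal versus DMSO baseline read as displacement; primary single-concentration screen at 25 uM in duplicate, actives retested in concentration series.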

[6] = target: T1, Estrogen receptor (Homo sapiens) + Estrogen receptor beta (Homo sapiens) (UniProt P03372+Q92731); assay: OT_ER_ERaERb_0480: Odyssey Thera (OT) 8-hour HEK293T Protein-Complementation Assay for Estrogen Receptor-alpha/-beta Heterodimer (AID 2283352)
T1 sequence (P03372 whole entry, looked up): as the sequence (P03372 whole entry, looked up, the tested form may be a part) above
T1 sequence (Q92731 whole entry, looked up): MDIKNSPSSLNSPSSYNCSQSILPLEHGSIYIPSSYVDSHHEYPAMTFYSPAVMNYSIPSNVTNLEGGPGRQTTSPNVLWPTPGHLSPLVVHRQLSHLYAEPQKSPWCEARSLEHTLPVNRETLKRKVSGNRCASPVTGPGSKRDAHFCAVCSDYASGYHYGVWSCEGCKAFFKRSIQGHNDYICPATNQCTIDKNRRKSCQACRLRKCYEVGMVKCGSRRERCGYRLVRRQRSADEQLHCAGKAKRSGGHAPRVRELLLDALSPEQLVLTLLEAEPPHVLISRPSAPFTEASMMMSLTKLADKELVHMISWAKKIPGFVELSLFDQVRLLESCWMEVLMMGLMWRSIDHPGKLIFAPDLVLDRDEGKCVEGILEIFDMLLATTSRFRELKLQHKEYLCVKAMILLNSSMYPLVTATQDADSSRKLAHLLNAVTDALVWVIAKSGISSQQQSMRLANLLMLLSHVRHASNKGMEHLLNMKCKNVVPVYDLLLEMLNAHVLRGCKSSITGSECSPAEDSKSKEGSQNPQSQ
Summary of the method: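 Compound added to HEK293T cells carrying split-reporter-tagged ER-alpha and ER-beta LBDs, incubated 8 hours, then imaged by laser scanning cytometer. Signal rise in nucleus, or nucleus and cytoplasm, over vehicle was fitted in the positive direction.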

[7] = target: Androgen Receptor/SRC-1 Co-activator, AR (gene 367) (UniProt P10275); assay: OT_AR_ARSRC1_0960: Odyssey Thera (OT) 16-hour HEK293T Protein-Complementation Assay for Androgen Receptor/SRC-1 Co-activator (AID 2283353);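 note: actives raise the signal above DMSO so potency reflects increased AR and SRC-1 complex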
Sequence of Androgen Receptor/SRC-1 Co-activator, AR (gene 367) (P10275 whole entry, looked up, the tested form may be a part): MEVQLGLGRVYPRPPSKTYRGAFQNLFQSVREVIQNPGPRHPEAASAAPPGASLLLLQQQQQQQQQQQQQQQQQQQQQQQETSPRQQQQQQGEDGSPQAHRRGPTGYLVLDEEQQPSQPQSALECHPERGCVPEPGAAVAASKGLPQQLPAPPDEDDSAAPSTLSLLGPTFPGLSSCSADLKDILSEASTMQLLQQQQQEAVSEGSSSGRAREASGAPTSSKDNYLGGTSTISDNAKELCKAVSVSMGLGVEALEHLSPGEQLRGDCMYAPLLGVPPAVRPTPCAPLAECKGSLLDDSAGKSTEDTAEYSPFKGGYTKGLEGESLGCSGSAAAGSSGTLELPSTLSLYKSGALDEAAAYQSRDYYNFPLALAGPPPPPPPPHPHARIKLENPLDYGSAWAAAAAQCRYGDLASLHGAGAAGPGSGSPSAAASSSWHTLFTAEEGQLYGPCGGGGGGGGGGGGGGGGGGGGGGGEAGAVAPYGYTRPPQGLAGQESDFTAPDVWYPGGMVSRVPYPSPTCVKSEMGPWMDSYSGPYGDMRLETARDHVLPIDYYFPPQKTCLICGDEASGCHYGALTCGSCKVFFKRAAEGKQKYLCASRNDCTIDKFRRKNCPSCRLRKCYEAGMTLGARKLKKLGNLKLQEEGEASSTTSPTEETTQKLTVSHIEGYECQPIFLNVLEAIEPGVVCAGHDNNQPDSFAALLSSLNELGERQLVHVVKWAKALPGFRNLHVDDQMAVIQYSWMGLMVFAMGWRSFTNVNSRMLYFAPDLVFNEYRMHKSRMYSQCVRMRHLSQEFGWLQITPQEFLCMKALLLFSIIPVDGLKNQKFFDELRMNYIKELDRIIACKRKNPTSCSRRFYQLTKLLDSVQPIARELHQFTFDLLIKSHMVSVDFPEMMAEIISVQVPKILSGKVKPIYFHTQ
Summary of the method: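 HEK293T cells stably expressing AR and SRC-1 fused to Venus YFP fragments, imaged 16 h after dosing. Nuclear/cytoplasmic fluorescence ratio at 488 nm from at least 400 cells per image; gain of signal relative to DMSO.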

[8] = target: Androgen Receptor/SRC-1 Co-activator, AR (gene 367) (UniProt P10275); assay: OT_AR_ARSRC1_0480: Odyssey Thera (OT) 8-hour HEK293T Protein-Complementation Assay for Androgen Receptor/SRC-1 Co-activator (AID 2283354);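 note: hits raise the complementation signal above DMSO so AC50 marks enhancers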
Summary of the method: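 HEK293T cells stably expressing AR and SRC-1 fused to split Venus YFP fragments via (Gly4Ser)2 linkers were read 8 h after compound dosing. Complementation was imaged at 488 and 635nm, and nuclear/cytoplasmic fluorescence ratio (488nm) was taken over ≥400 cells; gain-of-signal versus DMSO.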

[9] = target: T1, Estrogen receptor (Homo sapiens) + Estrogen receptor beta (Homo sapiens); assay: OT_ER_ERaERb_1440: Odyssey Thera (OT) 24-hour HEK293T Protein-Complementation Assay for Estrogen Receptor-alpha/-beta Homodimer (AID 2283356);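 note: heteromer of ER alpha and ER beta binding domains; hits raise reporter fluorescence and both agonists and antagonists give an increase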
Summary of the method: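 Stable HEK293T PCA line, ERα LBD 310-547 + ERβ LBD 263-489 fused to reporter fragments; 24 h treatment; fluorescence read by laser scanning cytometry; positive fitting direction relative to DMSO.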

[10] = target: Estrogen receptor beta (Homo sapiens) (UniProt Q92731); assay: OT_ER_ERbERb_0480: Odyssey Thera (OT) 8-hour HEK293T Protein-Complementation Assay for Estrogen Receptor-beta/-beta Homodimer (AID 2283357);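 note: active means signal gain over DMSO baseline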
Sequence of Estrogen receptor beta (Homo sapiens) (Q92731 whole entry, looked up, the tested form may be a part): as the sequence (Q92731 whole entry, looked up) above
Summary of the method: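 Readout: increase in mean fluorescence intensity (nucleus for agonists; nucleus plus cytoplasm for antagonists) relative to DMSO, from a reporter-fragment complementation of human ER-beta LBD homodimer in HEK293T cells dosed 8 hours.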

[11] = target: Retinoic acid receptor alpha (Homo sapiens) (UniProt P10276); assay: NVS_NR_hRAR_Antagonist: NovaScreen (NVS) Nuclear Receptor Binding Assay for human Retinoic Acid Alpha Receptor Antagonism (RAR) (AID 2283358)
Sequence of Retinoic acid receptor alpha (Homo sapiens) (P10276 whole entry, looked up): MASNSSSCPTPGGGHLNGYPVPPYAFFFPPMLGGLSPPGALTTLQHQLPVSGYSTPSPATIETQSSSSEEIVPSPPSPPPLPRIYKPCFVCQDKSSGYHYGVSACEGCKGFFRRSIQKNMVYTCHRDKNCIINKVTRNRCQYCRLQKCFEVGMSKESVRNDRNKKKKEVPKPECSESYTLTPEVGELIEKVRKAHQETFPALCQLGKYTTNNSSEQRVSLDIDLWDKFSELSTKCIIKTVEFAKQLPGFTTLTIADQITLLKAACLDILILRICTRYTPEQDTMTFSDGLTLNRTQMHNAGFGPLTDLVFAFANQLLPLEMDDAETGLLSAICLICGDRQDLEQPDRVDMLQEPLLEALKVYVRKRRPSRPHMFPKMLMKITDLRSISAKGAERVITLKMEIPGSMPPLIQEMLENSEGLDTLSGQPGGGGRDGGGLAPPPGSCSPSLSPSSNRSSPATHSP
Summary of the method: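 Cell-free TR-FRET binding assay on extracted receptor protein, run in antagonist mode; signal read 2 hours after chemical dosing. Loss of signal was fitted relative to DMSO baseline. Screened at 25 uM in duplicate, actives followed up in concentration series.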

[12] = target: human Peroxisome Proliferator-activated Receptor alpha (PPARa), PPARA (gene 5465) (UniProt Q07869); assay: NVS_NR_hPPARa: NovaScreen (NVS) Nuclear Receptor Binding Assay for human Peroxisome Proliferator-activated Receptor alpha (PPARa) (AID 2283359);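 note: activity means loss of TR-FRET signal versus DMSO baseline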
Sequence of human Peroxisome Proliferator-activated Receptor alpha (PPARa), PPARA (gene 5465) (Q07869 whole entry, looked up): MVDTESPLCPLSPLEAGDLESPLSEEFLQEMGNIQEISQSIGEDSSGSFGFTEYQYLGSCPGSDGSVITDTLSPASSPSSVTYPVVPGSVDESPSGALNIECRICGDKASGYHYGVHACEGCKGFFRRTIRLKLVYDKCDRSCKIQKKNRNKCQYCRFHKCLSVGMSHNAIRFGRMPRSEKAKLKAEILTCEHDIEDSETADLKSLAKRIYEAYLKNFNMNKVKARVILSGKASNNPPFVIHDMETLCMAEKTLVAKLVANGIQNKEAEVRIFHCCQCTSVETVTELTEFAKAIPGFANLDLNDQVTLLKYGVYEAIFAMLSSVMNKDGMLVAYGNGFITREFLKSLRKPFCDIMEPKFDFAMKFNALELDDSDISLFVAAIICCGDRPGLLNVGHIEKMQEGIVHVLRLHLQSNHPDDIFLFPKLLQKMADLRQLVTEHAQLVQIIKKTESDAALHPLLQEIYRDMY
Summary of the method: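 Cell-free binding assay with extracted human protein, read by TR-FRET 1 h after chemical dosing. Loss of signal relative to DMSO baseline indicates binding. Primary screen used duplicate single concentration (25 uM); actives followed up in concentration series.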

## OC1CCCCCCCCCCC1
[1]
  outcome: inactive
[2]
  outcome: inactive
[3]
  outcome: inactive
[4]
  outcome: inactive

## Nc1ccc2cc3ccccc3cc2c1
[5]
  outcome: inactive

## CCC(C)OC(=O)c1ccc(O)cc1 (stereo not drawn)
[1]
  AC50: 9.45 µM (active)
[5]
  AC50: 0.603 µM (active)

## CCCOC(=O)CCCCC(=O)OCCC
[2]
  outcome: inactive

## O=C(c1ccc(O)cc1)c1ccc(O)cc1O
[1]
  AC50: 2.12 µM (active)
[5]
  AC50: 0.481 µM (active)

## Cc1cc(O)c(Cl)c(C)c1Cl
[1]
  outcome: inactive

## Oc1ccc(Cl)cc1Cc1cc(Cl)ccc1O
[1]
  outcome: inactive
[2]
  AC50: 16.2 µM (active)
[5]
  AC50: 25 µM (active)
[3]
  AC50: 11.9 µM (active)
[6]
  AC50: 11.9 µM (active)
[7]
  AC50: 29.6 µM (active)
[8]
  AC50: 55.5 µM (active)
[9]
  AC50: 11.9 µM (active)
[10]
  AC50: 11.9 µM (active)
[11]
  outcome: inactive
[12]
  AC50: 14 µM (active)

## [Cl][Bi]([Cl])([c]1ccccc1)([c]1ccccc1)[c]1ccccc1
[1]
  outcome: inactive
[5]
  outcome: inactive

## O=C(O)c1ccccc1Nc1cccc(C(F)(F)F)c1
[5]
  outcome: inactive

## C=CC(=O)OCCOC(=O)C=C
[1]
  outcome: inactive
[5]
  outcome: inactive

## O=C1CCCCCN1SSN1CCCCCC1=O
[1]
  outcome: inactive

## NC(CO)(CO)CO
[1]
  outcome: inactive
[5]
  outcome: inactive
[3]
  outcome: inactive
[4]
  outcome: inactive

## COc1ccc(C(Cl)=C(c2ccc(OC)cc2)c2ccc(OC)cc2)cc1
[1]
  outcome: inactive
[5]
  AC50: 7.49 µM (active)

## CN(C)c1ccc(N=Nc2ccccc2C(=O)O)cc1
[1]
  outcome: inactive
[2]
  outcome: inactive
[3]
  outcome: inactive
[4]
  outcome: inactive
[9]
  outcome: inactive
[10]
  outcome: inactive

## O=C1Nc2ccccc2C1(c1ccc(O)cc1)c1ccc(O)cc1
[1]
  outcome: inactive
[5]
  outcome: inactive

## COC(=O)C1=C(C)NC(C)=C(C(=O)OCC(C)C)C1c1ccccc1[N+](=O)[O-] (stereo not drawn)
[5]
  outcome: inactive
